# Results: PubChem BioAssay AID2283162 (EPA ToxCast)
# Inconclusive results are not listed. Activity calls are given as the source filed them. Rule for the calls: active = hit-call score of the fitted dose curve at least 0.9, where 1 is the maximum; inconclusive = response in the unintended direction; inactive = score below 0.9.
# Target: human Insulin-like Growth Factor 1 Receptor (IGF1R), IGF1R (gene 3480) (UniProt P08069)
# Assay: NVS_ENZ_hIGF1R: NovaScreen (NVS) Enzymatic Assay for human Insulin-like Growth Factor 1 Receptor (IGF1R)
# Experimental: NVS_ENZ_hIGF1R is a biochemical, single-readout assay that uses extracted gene-proteins in a cell-free assay. Measurements were taken 1 hour after chemical dosing in a 384-well plate.NVS_ENZ_hIGF1R is one of one assay component(s) measured or calculated from the NVS_ENZ_hIGF1R assay. It is designed to make measurements of enzyme activity, a form of enzyme reporter, as detected with fluorescence intensity signals by Fluorescence and electrophoretic mobility shift technology.Data from the assay component NVS_ENZ_hIGF1R was analyzed into 1 assay endpoint. This assay endpoint, NVS_ENZ_hIGF1R, was analyzed in the positive analysis fitting direction relative to DMSO as the negative control and baseline of activity. Using a type of enzyme reporter, loss-of-signal activity can be used to understand changes in the enzymatic activity as they relate to the gene IGF1R. Furthermore, this assay endpoint can be referred to as a primary readout, because this assay has produced multiple assay endpoints where this one serves a enzymatic activity function. To generalize the intended target to other relatable targets, this assay endpoint is annotated to the kinase intended target family, where the subfamily is receptor tyrosine kinase.
# Binding assays used specific radioligands (tritiated, iodinated) with non-radioactive competitive displacement ligands in agonist or antagonist protocols (as indicated) and various reference compounds and inhibitors to titrate specific binding to receptors and transporters. Most enzyme assays (CYPs, kinases, phosphatases, proteases, HDACs) used recombinant protein and specific substrates (fluorescence mostly, some colorimetric and radioactive) and inhibitors, followed by a biochemical separation of substrate and product. All assays for the biochemical HTS were initially run in duplicate at a single concentration (10 uM for CYP450 assays and 25 uM for all others). Assay-chemical combinations meeting a pre-defined threshold (e.g., 30% inhibition and other criteria defined below) were then run in singleton concentration-response format with maximum concentration of 20 uM for CYPs and 50 uM for all others. Each assay was run with positive and negative controls, and concurrent controls on every plate. The follow-up (secondary) screen tested active chemical-pairs in concentration series, as well as a few additional assays not tested in the primary screen, some selected negative inactives, and several cases re-run in the concentration series for confirmatory purposes.
# Chain of human Insulin-like Growth Factor 1 Receptor (IGF1R), IGF1R (gene 3480) (P08069 whole entry, looked up): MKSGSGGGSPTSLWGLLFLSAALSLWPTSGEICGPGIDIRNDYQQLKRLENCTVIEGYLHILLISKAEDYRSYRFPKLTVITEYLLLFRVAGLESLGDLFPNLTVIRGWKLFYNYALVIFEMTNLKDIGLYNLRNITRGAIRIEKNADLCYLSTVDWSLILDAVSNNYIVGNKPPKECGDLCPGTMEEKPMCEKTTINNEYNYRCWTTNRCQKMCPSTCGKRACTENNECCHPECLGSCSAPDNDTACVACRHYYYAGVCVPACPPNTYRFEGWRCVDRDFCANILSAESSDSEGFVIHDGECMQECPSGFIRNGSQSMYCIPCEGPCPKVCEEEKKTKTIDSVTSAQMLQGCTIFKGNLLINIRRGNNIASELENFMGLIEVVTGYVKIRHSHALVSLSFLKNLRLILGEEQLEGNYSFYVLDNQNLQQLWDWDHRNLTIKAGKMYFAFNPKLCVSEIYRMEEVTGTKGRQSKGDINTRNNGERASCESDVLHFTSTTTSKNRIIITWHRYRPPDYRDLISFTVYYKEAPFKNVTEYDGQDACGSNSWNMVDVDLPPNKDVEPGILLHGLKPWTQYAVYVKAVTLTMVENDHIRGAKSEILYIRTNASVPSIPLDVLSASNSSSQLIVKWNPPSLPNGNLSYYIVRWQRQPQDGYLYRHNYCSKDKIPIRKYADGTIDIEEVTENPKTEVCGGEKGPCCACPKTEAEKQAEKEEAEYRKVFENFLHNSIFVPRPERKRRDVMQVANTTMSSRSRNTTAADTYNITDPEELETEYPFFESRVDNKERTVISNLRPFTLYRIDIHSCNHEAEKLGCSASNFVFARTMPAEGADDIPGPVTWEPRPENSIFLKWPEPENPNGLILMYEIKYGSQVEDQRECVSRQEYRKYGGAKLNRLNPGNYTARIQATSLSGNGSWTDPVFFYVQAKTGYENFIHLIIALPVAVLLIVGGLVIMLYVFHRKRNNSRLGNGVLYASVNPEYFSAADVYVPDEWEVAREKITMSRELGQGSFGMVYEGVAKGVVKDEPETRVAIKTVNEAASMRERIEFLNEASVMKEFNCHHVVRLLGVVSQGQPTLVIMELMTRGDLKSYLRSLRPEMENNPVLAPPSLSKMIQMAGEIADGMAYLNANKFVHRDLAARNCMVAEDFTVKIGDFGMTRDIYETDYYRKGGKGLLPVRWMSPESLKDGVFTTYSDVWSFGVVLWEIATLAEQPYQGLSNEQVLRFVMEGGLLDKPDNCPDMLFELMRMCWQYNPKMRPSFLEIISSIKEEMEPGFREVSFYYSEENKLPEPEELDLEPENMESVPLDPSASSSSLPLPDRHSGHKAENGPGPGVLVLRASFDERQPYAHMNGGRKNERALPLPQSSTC
SMILES,AC50,outcome
COc1cc(C(=O)NC2CCN(C)CC2)ccc1Nc1ncc2c(n1)N(C1CCCC1)CC(F)(F)C(=O)N2C,23.2 µM (active),
CC(C)c1cccc(C(C)C)c1NC(=O)NS(=O)(=O)c1cc(C(C)(C)O)co1,,inactive
CN(C)C(=O)NC1(c2ccccc2)CCN(CCC[C@]2(c3ccc(Cl)c(Cl)c3)CCCN(C(=O)c3ccccc3)C2)CC1,,inactive
CCCCCCCC/C=C\CCCCCCCC(=O)OC[C@@H](O)[C@H]1OC[C@H](O)[C@H]1O,,inactive
c1ccc(C(O[C@@H]2CCCN(CCc3ccc4c(c3)OCO4)C2)c2ccccc2)cc1,,inactive
O=C(O)CC(O)(CC(=O)O)C(=O)O,5.18 µM (active),
CCCCc1ccc2c(n1)[C@@H](c1ccc(OC)cc1C[C@H](C)C(=O)O)[C@H](C(=O)O)[C@H]2c1ccc2c(c1)OCO2,,inactive
